Compound activity (PubChem BioAssay)
SW480 rereplic – A quantitative high throughput screen for small molecules that induce DNA re-replication in SW480 colon adenocarcinoma cells; SW480 DNA re-replication, Hoechst DNA content imaging, 48 h; Potency, µM (highest dose often 46.1 µM), most hits filed as activators; 340,000 tested, 1.8% active; AID 624297, 2012; note: nearly all actives have a fitted effect of over 55% in size
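First, 250 cells per well were seeded. Next, compound or vehicle (23 nL) was pinned in, plates sat 48 hr at 37 C. Finally Hoechst was added for 40 min before fluorescence scanning.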
ALOX12 inh – Primary qHTS assay for inhibitors of human arachidonate 12S-lipoxygenase (ALOX12): Round 2. purified 12hLO, xylenol orange hydroperoxide absorbance. 580,000 tested, 1.1% active. AID 1671190, 2021. Potency, µM (top dose mostly 108 µM), usual class: inhibitors
Target sequence (P18054 whole entry, looked up): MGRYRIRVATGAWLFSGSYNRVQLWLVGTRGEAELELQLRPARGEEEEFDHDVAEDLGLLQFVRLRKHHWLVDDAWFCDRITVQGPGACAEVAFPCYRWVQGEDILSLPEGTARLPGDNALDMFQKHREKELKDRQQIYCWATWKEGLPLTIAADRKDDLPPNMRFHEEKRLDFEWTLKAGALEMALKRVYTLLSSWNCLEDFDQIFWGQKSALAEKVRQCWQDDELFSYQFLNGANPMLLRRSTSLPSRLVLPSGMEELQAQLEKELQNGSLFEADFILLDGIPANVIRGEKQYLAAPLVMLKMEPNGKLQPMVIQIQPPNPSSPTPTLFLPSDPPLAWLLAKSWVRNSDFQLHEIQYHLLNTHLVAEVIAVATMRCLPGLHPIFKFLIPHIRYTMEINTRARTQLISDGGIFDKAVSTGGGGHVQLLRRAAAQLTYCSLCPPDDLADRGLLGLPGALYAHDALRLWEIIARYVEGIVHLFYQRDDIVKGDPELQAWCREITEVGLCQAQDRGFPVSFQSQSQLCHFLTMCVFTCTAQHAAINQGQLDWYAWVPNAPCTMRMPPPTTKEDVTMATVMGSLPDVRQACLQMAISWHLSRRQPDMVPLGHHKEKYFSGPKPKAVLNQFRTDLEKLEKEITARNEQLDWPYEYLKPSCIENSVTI
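Purified human 12hLO (150 nM final) in 25 mM Hepes, 0.01% Triton X-100, pH 7.0 was preincubated 15 min at room temperature with compound. Then 40 uM arachidonic acid was added, 30 min. Hydroperoxide was read by Fe-XO absorbance ratio 573/405 nm.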
MCF10A rerep – A quantitative high throughput screen for small molecules that induce DNA re-replication in MCF 10a normal breast cells; MCF 10A DNA re-replication, Hoechst nuclear intensity, 48 h; 350,000 tested, 2.9% active; AID 624296, 2012; Potency, µM (series often up to 46.1 µM), most hits filed as activators; note: nearly all actives have a fitted effect of over 50% in size
KB-V1 cytotox – qHTS assay for MDR1-selective chemotherapeutics: Primary screen using the drug-selected MDR subline cells KB-V1. KB-V1 MDR cells viability, CellTiter-Glo, 72 h. Potency, µM (titrated, usually from 46.1 µM), usual class: cytotoxic. 400,000 tested, 3.4% active; note: nearly all actives have a fitted effect of over 60% in size
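Luminescent ATP read-out (CellTiter-Glo, 10 min) measures survival of drug-selected KB-V1 MDR cells after 72 h, 37 degrees C compound exposure. Medium: phenol-red-free DMEM, 10% FBS. Values from fitted concentration-response curves.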
KB-3-1 tox – qHTS assay for MDR1-selective chemotherapeutics: Primary screen using the parental adenocarcinoma cell KB-3-1. KB-3-1 viability, CellTiter-Glo ATP luminescence, 72 h. Potency, µM (series often up to 46.1 µM), hits mostly cytotoxic. 400,000 tested, 1.4% active. AID 1347075, 2019; note: nearly all actives have a fitted effect of over 60% in size
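Cytotoxicity in the drug-sensitive parental line KB-3-1 was scored as loss of CellTiter-Glo luminescence following 72 h incubation with compound. Values come from curve fitting of normalized concentration-response data.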
PINK1 expr mod – A Quantitative High throughput Screen to Identify Chemical Modulators of PINK1 Expression | PINK1 immunofluorescence, high-content cytometry, 24 h | Potency, µM (series often up to 76.6 µM), most hits filed as activators | 410,000 tested, 0.2% active | AID 624263, 2012; active = well fitted activation curve with a large enough effect; inconclusive = small, poorly fitted or top-dose-only effect; cell line not stated here; note: nearly all actives have a fitted effect of over 65% in size
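Cells are seeded, rested 12 hours, then given compound at five concentrations or DMSO for 24 hours. After fixation, blocking and antibody staining, PINK1 amount and mitochondrial localization are scored; CCCP serves as control.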
Large screens that a line does not name were inactive. Most compounds without a hit are left out; they make up all but 5.8% or so of the library. Unless noted, calls come from the whole dose curve; as a rule, active = well fitted curve in the direction sought with a large enough effect; inconclusive = small, poorly fitted or top-dose-only effect, or another doubt; inactive = no such curve, though single readings can be large; an effect the other way counts as inactive or inconclusive.

Cc1cccc(C2=NN(c3ccc(Br)cc3)[C@@H](C(=O)N3CCOC3=O)[C@@H]2c2ccc(Cl)cc2)c1	SW480 rereplic 8.2µM, MCF10A rerep inconclusive (no result: ALOX12 inh)
Cc1cccc(CN2CCc3c(OCC(=O)N4CCCc5ccccc54)cccc3C2=O)c1	MCF10A rerep inconclusive, KB-V1 cytotox inconclusive, KB-3-1 tox 16µM
O=[N+]([O-])c1ccc(S(=O)Cc2ccccc2)c([N+](=O)[O-])c1 (stereo unspecified)	SW480 rereplic 23µM, ALOX12 inh inconclusive, MCF10A rerep 4.1µM, KB-V1 cytotox inconclusive, KB-3-1 tox inconclusive
COC(=O)c1ccc2[nH]c3cccc(/C(=C/c4ccccc4)c4ccccc4)c3c2c1	MCF10A rerep 11.6µM, KB-V1 cytotox inconclusive, KB-3-1 tox inconclusive
O=C(Cn1c(-c2ccccc2)c[n+]2ccsc12)c1ccc([N+](=O)[O-])cc1	KB-3-1 tox 21µM, PINK1 expr mod inconclusive
NNC(=O)c1sc(-c2ccccc2)cc1N	MCF10A rerep 21µM, KB-V1 cytotox inconclusive
Cc1ccc2cc(CN(Cc3ccc4c(c3)OCO4)Cc3nnnn3Cc3ccco3)c(=O)[nH]c2c1C	ALOX12 inh 12.6µM
O=S(=O)(Nc1cccc(CO)c1)c1cccs1	KB-3-1 tox 0.21µM
CCOc1cccc(C2C=C(c3ccc4c(c3)OCO4)NC(c3ccc(F)cc3)N2)c1O (stereo unspecified)	none (no result: SW480 rereplic, ALOX12 inh, MCF10A rerep)
CCCNC(=O)N[C@@H]1C[C@H](Cn2cc(-c3cccnc3)nn2)[C@@H](O)[C@H]1O	ALOX12 inh 14µM (no result: SW480 rereplic, MCF10A rerep, KB-V1 cytotox, KB-3-1 tox, PINK1 expr mod)
CC(C)(C)C(=O)Nc1nc2cc3c(cc2s1)OCO3	SW480 rereplic 3.3µM
CCN1C(=O)/C(=C/c2ccc(C)s2)NC1=S	ALOX12 inh inconclusive
Nc1nc(N2CCN(C(=O)c3ccco3)CC2)nc2ccccc12	none
CC(NC(=O)c1[nH]c2ccc(Cl)cc2c1Cl)C(N)=O (stereo unspecified)	none (no result: SW480 rereplic, MCF10A rerep, KB-V1 cytotox, KB-3-1 tox, PINK1 expr mod)
COc1ccc(O)c(/C=N/n2c(-c3ccco3)csc2=Nc2cccnc2)c1	none
Cc1ccc(O)c(C2=Nc3ccccc3N=C(c3cccs3)C2)c1	MCF10A rerep 20.6µM, KB-V1 cytotox 14.6µM, KB-3-1 tox inconclusive
O=c1[nH]c(CSc2nnc(Nc3ccccc3)s2)nc2ccccc12	SW480 rereplic 16µM
COC(=O)c1ccc(C)c(NC(=O)c2nn(C(C)C)c(=O)c3ccccc23)c1	none (no result: SW480 rereplic, MCF10A rerep, KB-V1 cytotox, KB-3-1 tox, PINK1 expr mod)
O=c1ccn(Cc2ccccc2)c(=O)n1Cc1ccccc1	MCF10A rerep 21µM
O=C(c1ccc(F)cc1Cl)N1CCC2(CC1)NC(=O)N(Cc1ccccc1)C2=O	none (no result: SW480 rereplic, MCF10A rerep, KB-V1 cytotox, KB-3-1 tox, PINK1 expr mod)
COc1ccc(-c2ccc(C#N)c(SCC(=O)Nc3sc4c(c3C#N)CCC4)n2)cc1OC	SW480 rereplic 2.1µM, MCF10A rerep 2.9µM, KB-V1 cytotox inconclusive, KB-3-1 tox inconclusive
CC(=O)O[C@@H]1C[C@H]2C(C)=C[C@H]3OC(=O)[C@@H](C)[C@H]3C[C@H]2[C@]1(C)O	none
CC(NC(=O)CCC1CCCO1)C1CCCO1 (stereo unspecified)	none (no result: SW480 rereplic, MCF10A rerep, KB-V1 cytotox, KB-3-1 tox, PINK1 expr mod)
COc1cc(-c2noc(-c3ccc(S(=O)(=O)N4CCOCC4)o3)n2)ccc1OC(C)C	none (no result: SW480 rereplic, MCF10A rerep, KB-V1 cytotox, KB-3-1 tox, PINK1 expr mod)
N#CC1=C(N)NC(SCc2ccc(F)cc2)=C(C#N)C12CCCCC2	SW480 rereplic inconclusive, ALOX12 inh inconclusive, MCF10A rerep 8.2µM, KB-V1 cytotox inconclusive, KB-3-1 tox 23µM, PINK1 expr mod inconclusive
COc1ccccc1/C=C/CN1CCC(n2nccc2NC(=O)C2CC2)CC1	SW480 rereplic inconclusive, ALOX12 inh 28.2µM
Cn1c(CCNC(=O)c2ccccc2F)nnc1SCC(=O)N1CCc2ccccc21	none (no result: SW480 rereplic, MCF10A rerep, KB-V1 cytotox, KB-3-1 tox, PINK1 expr mod)
O=C(N/C(=C/C=C/c1ccccc1)C(=O)N1CCCCC1)c1ccc([N+](=O)[O-])cc1	MCF10A rerep 0.58µM
c1csc(-c2nc(CSc3nnc(C4CC4)n3C3CC3)co2)c1	none (no result: SW480 rereplic, MCF10A rerep, KB-V1 cytotox, KB-3-1 tox, PINK1 expr mod)
